Several values for one entry are separate records, joined by “and”; a condition that tells them apart may be missing. Equal entries are not always repeated. Inconclusive results are not listed. Entries that show only a call come without a potency. More than one record can exist for a structure, and the calls need not agree. Activity calls are given as the source filed them. Unless noted, calls come from the whole dose curve; as a rule, active = well fitted curve in the direction sought with a large enough effect in the repeat runs; inconclusive = weak or mixed curves; inactive = no such curve, though single readings can be large; an effect the other way counts as inactive or inconclusive.
How the values were obtained:
[1] = qHTS assay to identify small molecule antagonists of the vitamin D receptor (VDR) signaling pathway - cell viability counter screen (AID 743225); note: nearly all actives have a fitted effect of over 50% in size
Procedure, shortened: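 Cells (VDR-UAS-bla HEK 293T) are plated, rested 4 h at 37C, dosed with compound and 3 nM final 1-alpha,25-dihydroxy vitamin D3, and incubated 16 h. Viability is taken from CellTiter-Glo luminescence in the reporter wells.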

[2] = qHTS assay to identify small molecule agonists of the endoplasmic reticulum stress response signaling pathway (AID 1159516; active = well fitted activation curve with a large enough effect in the signal ratio in the repeat runs, not every such curve was filed as active; the % refers to the signal ratio)
Procedure, shortened: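 Cells are seeded at 1,500 per well and incubated overnight. Compounds in DMSO are added for 5 hr at 37 C, then beta-lactamase FRET substrate for 2 hr at room temperature, and fluorescence at 460 and 530 nm is measured.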

[3] = qHTS assay to identify small molecule agonists of the endoplasmic reticulum stress response signaling pathway - cell viability counter screen (AID 1159517; calls by dose curve; note: nearly all actives have a fitted effect of over 50% in size; note: potency is the fitted concentration of half-maximal effect)
Procedure, shortened: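 ESRE-bla HeLa cells (1,500/well) were plated overnight at 37 C and exposed to compounds for 5 hr. After the 2 hr beta-lactamase substrate read, CellTiter-Glo went into the same wells, and luminescence was read after 30 min at room temperature.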

[4] = qHTS assay to identify small molecule antagonists of the retinoid-related orphan receptor gamma (ROR-gamma) signaling pathway - cell viability counter screen (AID 1159520); note: nearly all actives have a fitted effect of over 50% in size
Procedure, shortened: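 Cytotoxicity was read from cellular ATP (CellTiter-Glo luminescence) after 16 hr at 37 C with 1 uM doxycycline induction. The inducer was added 2 hr after compound transfer to Tet-on ROR gamma CHO cells.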

[5] = biological target: Nuclear receptor ROR-gamma (Homo sapiens) (UniProt P51449); assay: qHTS assay to identify small molecule antagonists of the retinoid-related orphan receptor gamma (ROR-gamma) signaling pathway (AID 1159521; note: nearly all actives have a fitted effect of over 50% in size; note: potency is the fitted concentration of half-maximal effect)
Procedure, shortened: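 RORγ antagonism is scored from reduced reporter luminescence in Tet-on CHO cells. Induction used 1 uM final doxycycline hyclate for 16 h at 37 C, following a 2 h compound exposure.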

[6] = qHTS assay to identify small molecule agonists of the AP-1 signaling pathway - cell viability counter screen (AID 1159525; calls by dose curve; note: nearly all actives have a fitted effect of over 55% in size; note: potency is the fitted concentration of half-maximal effect)
Procedure, shortened: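 Intracellular ATP by Cell Titer Glo luminescence (30 min, RT) in the same ME-180 AP-1-bla wells after the 5 h compound exposure at 37 °C. Normalised to tetra n-octyl ammonium bromide and DMSO controls.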

[7] = qHTS assay to identify small molecule agonists of the AP-1 signaling pathway (AID 1159526; calls by dose curve)
[8] = biological target: Retinoic acid receptor RXR-alpha (Homo sapiens) (UniProt P19793); assay: qHTS assay to identify small molecule agonists of the RXR signaling pathway (AID 1159527; calls by dose curve; note: nearly all actives have a fitted effect of over 35% in size)
Procedure, shortened: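 qHTS of the Tox21 10K library in GeneBLAzer RXR-alpha HEK 293T cells carrying a beta-lactamase reporter […]; 16 hr treatment, 9-cis retinoic acid as agonist control, FRET read-out.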

[9] = qHTS assay to identify small molecule agonists of the RXR signaling pathway - cell viability counter screen (AID 1159529); note: nearly all actives have a fitted effect of over 50% in size; note: potency is the fitted concentration of half-maximal effect
Procedure, shortened: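 Cell viability is measured by CellTiter-Glo luminescence, 30 min at room temperature, in wells already read for beta-lactamase. Engineered HEK 293T cells (RXR-alpha-UAS-bla) are dosed 16 hr at 37 C. Tetraoctyl ammonium bromide serves as positive control.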

[10] = qHTS assay to identify small molecule antagonists of the retinoid acid receptor (RAR) signaling pathway - cell viability counter screen (AID 1159551); note: nearly all actives have a fitted effect of over 35% in size
Procedure, shortened: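 Cells (C3RL4) are plated, incubated overnight, dosed with compound in DMSO, then given retinol at 1 uM final. After 6 h at 37 C, CellTiter-Glo is added and luminescence read following 30 min at room temperature.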

[11] = qHTS assay to identify small molecule antagonists of the retinoic acid receptor (RAR) signaling pathway (AID 1159552; note: nearly all actives have a fitted effect of over 50% in size)
Procedure, shortened: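 Quantitative HTS in C3RL4 RARE-luciferase reporter cells. Compounds were added with 1 uM (final) retinol; luminescence was read after 6 hr.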

[12] = qHTS assay to identify small molecule agonists of the NFkB signaling pathway - cell viability counter screen (AID 1159515; calls by dose curve; note: series mostly up to about 61 µM; nearly all actives have a fitted effect of over 55% in size)
Procedure, shortened: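 Cells are seeded (2,000 NFkB-bla ME-180 per well), rested overnight, and dosed with DMSO-dissolved compounds for 5 hr at 37 C. Viability is then read by CellTiter-Glo luminescence after 30 min at room temperature.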

[13] = qHTS assay to identify small molecule agonists of the retinoic acid receptor (RAR) signaling pathway (AID 1159553); note: potency is the fitted concentration of half-maximal effect
Procedure, shortened: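 Seed C3RL4 reporter cells at 1,000 per well and incubate overnight at 37 C. Add compounds in DMSO, incubate 6 hr. Add luciferase reagent, wait 30 min at room temperature, read luminescence.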

[14] = qHTS assay to identify small molecule antagonists of the estrogen related receptor (ERR) signaling pathway - cell viability counter screen (AID 1224818); note: series mostly up to about 46 µM
Procedure, shortened: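 ERR cells, 2,000/well; 6 h settle at 37 C/5% CO2; compound pin transfer (DMSO); 17.5 h at 37 C; CellTiter-Fluor, 30 min, fluorescence read.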

[15] = qHTS assay to identify small molecule antagonists of the estrogen related receptor (ERR) signaling pathway (AID 1224819)
Procedure, shortened: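 qHTS in ERR cells, 2,000/well, 1536 format. Cpd (DMSO) added after 6 h settle, 18 h 37 C. One-Glo luminescence, 30 min RT.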

[16] = qHTS assay to identify small molecule agonists of the estrogen related receptor (ERR) signaling pathway (AID 1224820)
Procedure, shortened: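 After 6 h plating (2,000 cells/well) and 18 h compound treatment at 37 C, ERR cells were lysed with One-Glo and luminescence read after 30 min at room temperature.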

[17] = qHTS assay to identify small molecule agonists of the estrogen related receptor signaling pathway with the pleiotropic PPARgamma coactivator (PGC) (AID 1224823)
Procedure, shortened: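 Luminescence from One-Glo reagent (30 min, room temperature) was read after 18 h compound treatment at 37 C of PGC/ERR cells plated 6 h beforehand; compounds delivered in DMSO by pin tool.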

[18] = qHTS assay to identify small molecule agonists of the vitamin D receptor (VDR) signaling pathway - cell viability counter screen (AID 743224)
Procedure, shortened: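 Cells: VDR-bla, 2,000/well, settled 4 h. Treatment: compounds in DMSO, 16 h, 37C/5% CO2. Readout: CellTiter-Glo luminescence after 30 min RT.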

[19] = qHTS assay to identify small molecule antagonists of the estrogen related receptor signaling pathway with the pleiotropic PPARgamma coactivator (PGC) cell viability counter screen (AID 1224822;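 note: series mostly up to about 46 µM; viability read after 17.5 h compound exposure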)
Procedure, shortened: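 Multiplexed viability counter screen run in PGC/ERR cells treated with compounds for 17.5 h at 37 C; live-cell protease signal measured by CellTiter-Fluor fluorescence.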

Sequence of Retinoic acid receptor RXR-alpha (Homo sapiens) (P19793 whole entry, looked up): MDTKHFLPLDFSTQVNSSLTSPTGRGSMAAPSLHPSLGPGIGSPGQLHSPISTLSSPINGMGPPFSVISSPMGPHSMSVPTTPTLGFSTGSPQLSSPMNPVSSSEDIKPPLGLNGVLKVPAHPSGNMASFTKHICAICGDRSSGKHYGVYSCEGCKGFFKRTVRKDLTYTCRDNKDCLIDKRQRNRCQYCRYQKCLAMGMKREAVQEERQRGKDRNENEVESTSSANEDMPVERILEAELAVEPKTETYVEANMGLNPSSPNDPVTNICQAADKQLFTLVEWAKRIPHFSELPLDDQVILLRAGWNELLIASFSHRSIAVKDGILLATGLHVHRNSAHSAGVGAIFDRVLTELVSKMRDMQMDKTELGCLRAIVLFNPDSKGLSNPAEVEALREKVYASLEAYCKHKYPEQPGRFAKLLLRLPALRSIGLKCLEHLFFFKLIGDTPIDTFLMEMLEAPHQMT

Row | SMILES | Potency [1] | outcome [2] | Potency [3] | Potency [4] | Potency [5] | Potency [6] | Potency [7] | Potency [8] | Potency [9] | Potency [10] | Potency [11] | Potency [12] | Potency [13] | Potency [14] | Potency [15] | outcome [16] | outcome [17] | Potency [18] | Potency [19]
1 | O=C1c2ccccc2Cc2ccccc21 | inactive | inactive | inactive | inactive | inactive | inactive | inactive | inactive | inactive | inactive | inactive |  |  |  |  |  |  |  | 
2 | S=c1[nH]c2ccccc2s1 |  |  |  |  |  |  |  |  | inactive | inactive |  | inactive | 8.63 µM (active) | inactive | inactive | inactive | inactive |  | 
3 | CCCCCCOC(=O)c1ccc(O)cc1 |  | inactive | 49 µM (active) | inactive | inactive |  |  | inactive |  | inactive | inactive |  | 4.33 µM (active) and 1.93 µM (active) |  |  |  |  |  | 
4 | CC[C@H](c1ccc(O)cc1)[C@@H](CC)c1ccc(O)cc1 |  | inactive | inactive | inactive | 54.5 µM (active) and inactive | 54.9 µM (active) and inactive | inactive |  | 49 µM (active) | inactive |  |  |  |  |  |  |  | inactive | 
5 | N#CC1(c2ccc(F)cc2)CCC(=O)CC1 | inactive | inactive | inactive | inactive | inactive | inactive | inactive | inactive | inactive |  | inactive |  |  |  |  |  |  | inactive | 
6 | O=C(NOCC1CC1)c1ccc(F)c(F)c1Nc1ccc(I)cc1Cl | inactive |  |  |  | 9.44 µM (active) |  |  |  |  | inactive | inactive | inactive |  |  |  |  |  |  | 
7 | CCCCCCCCCCC=O | inactive | inactive | inactive | inactive | inactive | inactive | inactive | inactive | inactive |  | inactive |  | inactive |  |  |  |  | inactive | 
8 | C1CCCC1 | inactive | inactive | inactive | inactive | inactive | inactive | inactive | inactive |  | inactive | inactive |  | inactive |  |  |  |  | inactive | 
9 | C[n+]1ccn(Cc2ccccc2)c1 | inactive | inactive | inactive | inactive | inactive | inactive | inactive | inactive | inactive |  | inactive |  |  |  |  |  |  | inactive | 
10 | COc1cccc(N)c1 |  | inactive | inactive | inactive | inactive | inactive | inactive | inactive |  |  | inactive |  |  |  |  |  |  |  | 
11 | CCN(C(=O)N(CC)c1ccccc1)c1ccccc1 | inactive | inactive | inactive | inactive | inactive | inactive | inactive | inactive | inactive |  | inactive |  | inactive |  |  |  |  | inactive | 
12 | C/C=C1/C(=O)C[C@H]2[C@@H]3CCC4=CC(=O)CC[C@]4(C)[C@H]3CC[C@]12C | inactive |  |  |  |  | inactive | inactive |  | inactive | inactive |  | inactive |  |  |  |  |  | inactive | 
13 | CSc1ccc(C(=O)c2[nH]c(=O)[nH]c2C)cc1 | inactive | inactive | inactive | inactive | inactive | inactive | inactive | inactive |  | inactive | inactive |  | inactive | inactive | inactive |  |  | inactive | inactive
